D1 mod = D1 dopamine receptor (human) allosteric modulation; hit rate 5.9% among 58,000; P21728; HEK293 D1, CRE-luciferase, dopamine EC30 potentiation; actives deviate in either direction; B-score at 10 µM;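 active means luminescence count or its row- and column-corrected plate score outside the 99.7% band of the plate's sample wells, on either side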
Target sequence (P21728 whole entry, looked up): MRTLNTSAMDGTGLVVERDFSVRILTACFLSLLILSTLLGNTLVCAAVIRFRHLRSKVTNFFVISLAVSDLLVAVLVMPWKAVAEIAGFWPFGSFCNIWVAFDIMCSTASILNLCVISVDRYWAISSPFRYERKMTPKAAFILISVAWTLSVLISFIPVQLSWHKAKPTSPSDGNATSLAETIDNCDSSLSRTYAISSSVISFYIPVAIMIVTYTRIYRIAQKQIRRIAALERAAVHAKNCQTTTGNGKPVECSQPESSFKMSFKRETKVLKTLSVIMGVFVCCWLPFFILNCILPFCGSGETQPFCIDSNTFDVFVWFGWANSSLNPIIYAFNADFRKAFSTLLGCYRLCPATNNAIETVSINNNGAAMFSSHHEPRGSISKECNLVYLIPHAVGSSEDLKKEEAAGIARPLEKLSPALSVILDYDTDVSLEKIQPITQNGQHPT
hDAT+cocaine = human DAT dopamine uptake with cocaine, either direction. Q01959. LLC-PK1 hDAT cells, [14C]-dopamine uptake with cocaine IC80; actives deviate in either direction. B-score at 10 µM. hit rate 1.3% among 110,000. AID 449768;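 active means Z score or B-score, a plate-position-corrected score, falls beyond the plate's 99.7% confidence bounds, in either direction; inactive means both scores lie inside the 99.7% bounds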
BAP1 block = inhibitors of human BAP1 deubiquitinase; hit rate 0.48% among 72,000; Q92560; recombinant BAP1, Ub-AMC hydrolysis fluorescence kinetic; active compounds read low; calls only at 20 µM; AID 436;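 active means activity remaining at or below 50% of control, provided the compound also passes the data quality filters; inactive means the rest, including low values that fail the filters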
D1 mod confirm = confirmation of human D1 dopamine receptor allosteric modulators. shares compounds with D1 mod. HEK293 D1 CRE-luciferase, dopamine EC30 potentiation; active compounds read high. luminescence at 10 µM. hit rate 88% among 2,200;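 active means luminescence in either of two replicates above the same-plate mean plus 3 SD of the low-dose dopamine control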
D1 no dopamine = activates D1 CRE-luciferase signal without dopamine present | hit rate 0.8% among 1,900 | HEK293 D1 CRE-luciferase, luminescence, no dopamine; active compounds read high | luminescence at 10 µM | shares compounds with D1 mod; in the data active means luminescence above about 3900
Isoprot counter = isoproterenol response counter-screen activity for D1 modulators | shares compounds with D1 mod | HEK293 D1 CRE-luciferase, isoproterenol EC30 counter-screen; active compounds read high | luminescence at 10 µM | hit rate 63% among 2,200 | AID 647;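 active means luminescence in either replicate above plate mean of wells with a partly effective reference agonist dose plus 3 SD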;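 further: isoproterenol raises cAMP through native beta-adrenoceptor Gs so signal bypasses D1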
Hits are given with their value; - = inactive; . = not tested or not shown. This is one part of a sample in which hits are shown more often than they occur.

SMILES | D1 mod | hDAT+cocaine | BAP1 block | D1 mod confirm | D1 no dopamine | Isoprot counter
Cc1sc(NC(=O)CSc2nnc3scc(-c4ccccc4)n23)c(C#N)c1C | - | - | - | . | . | .
COc1cc2c(cc1OC)C1=C(C#N)COCN1CC2 | 15 | - | - | 9624 | - | 4436
O=S(=O)(Nc1ccc2c(c1)oc1ccccc12)c1ccc2oc3ccccc3c2c1 | . | . | - | . | . | .
N#CC1=C(C2CC2)CC(c2ccccc2)C(C#N)=C1N (centres undefined) | - | - | - | . | . | .
COc1ccc(Nc2ncccc2C(=O)NCc2ccccc2)cc1 | . | - | . | . | . | .
c1ccc(-c2nn3c(-c4ccccc4)nnc3s2)cc1 | 6.3 | - | - | 14100 | - | -
CCOc1ccc(-c2nnc(-c3cccnc3)o2)cc1OCC | 8.1 | - | - | 20776 | - | 3728
CN(Cc1ccccc1)S(=O)(=O)c1ccc(C(=O)Nc2nnc(C3CC3)o2)cc1 | - | - | - | . | . | .
CCN(CC)c1nc(C#N)nc(N(CC)CC)n1 | 14 | - | - | 15976 | - | 3548
C=CCn1c(SCc2nc3c(c(=O)[nH]c(=O)n3CCCC)n2CCC)nnc1-c1ccccc1 | 3.8 | - | - | 9252 | - | -
CCc1cc2c(N3CCN(Cc4ccccc4)CC3)ncnc2s1 | . | . | - | . | . | .
CCSc1nc(-c2ccco2)ccc1C#N | 2.7 | - | . | 6188 | - | -
CCCCCOC(=O)C1=C(C)NC2=C(C(=O)CC(C)(C)C2)C1c1ccc(O)c(OC)c1 (centres undefined) | . | . | - | . | . | .
O=C(NCCN1CCOCC1)NC1(C(F)(F)F)Oc2ccccc2O1 | - | - | . | . | . | .
COc1ccc(CCNC(=O)C2CC(=O)N(C3CCCCCCC3)C2)cc1OC (centres undefined) | . | - | . | . | . | .
O=C(CSc1ncnc2sc3c(c12)CCCCC3)NCc1ccco1 | - | - | - | . | . | .
Cc1ccccc1-c1nc(-c2cccnc2)no1 | - | - | - | . | . | .
COc1ccc(CCN(C)C(=O)CSc2nccn2C)cc1OC | 4.5 | - | - | 9340 | . | -
c1coc(CNc2nc(-c3ccncc3)cs2)c1 | 3.6 | - | - | 8460 | - | 3840
Cc1ccc2nsnc2c1S(=O)(=O)NCc1cccnc1 | - | - | - | . | . | .
CCCn1c2c(c(O)c(C(=O)Nc3ccc(C)cn3)c1=O)CCCC2 | - | . | - | . | . | .
Cc1cc(N2CCOCC2)nc(NCc2ccccc2)n1 | . | - | - | . | . | .
COc1cccc(Nc2ncccc2C(=O)NCc2ccccc2)c1 | 11 | - | - | 21276 | - | 4236
Cc1cc(C)n(-c2nc3ccccc3c3nc(C)nn23)n1 | 9.6 | - | - | 13408 | . | 3020
Cc1cccc2cc(CN(CC3CCCO3)C(=O)c3cccnc3)c3nnnn3c12 (centres undefined) | 5.5 | - | - | 15420 | . | 4484
SMILES | D1 mod | hDAT+cocaine | BAP1 block | D1 mod confirm | D1 no dopamine | Isoprot counter
Cc1cccc(OC(=O)CC2CS(=O)(=O)CC2CC(=O)Oc2cccc(C)c2)c1 (centres undefined) | . | . | - | . | . | .
O=C(Nc1nc(-c2ccc(F)cc2)cs1)c1cccc([N+](=O)[O-])c1 | . | . | - | . | . | .
CCOc1ccccc1C1CC(=O)NC2=C1C(=O)CC(C)(C)C2 (centres undefined) | 3.3 | - | - | - | - | -
O=c1c2c(-c3cccs3)csc2ncn1/N=C/c1ccc(OC(F)F)cc1 | . | - | . | . | . | .
CCCc1[nH]nc2c1C(c1cc(OC)cc(OC)c1)C(C#N)=C(N)O2 (centres undefined) | . | - | - | . | . | .
CCCCOc1ccc(C(=O)NCc2n[nH]c(=S)n2-c2cccc(C)c2)cc1 | . | . | - | . | . | .
O=C(NCc1ccccc1)NC1CCCCC1 | - | - | - | . | . | .
COc1ccc(Nc2cc(C)nc(N3CCOCC3)n2)cc1 | 3.6 | - | - | 8656 | - | 3728
CC1=C(C(=O)OC(C)C)C(c2ccccc2Br)C2=C(CC(C)(C)CC2=O)N1 (centres undefined) | . | . | - | . | . | .
Cc1cc2n(n1)C(c1ccccc1Cl)Nc1ccccc1-2 (centres undefined) | 14.1 | - | - | 16788 | - | 3152
CCOC(=O)C1CCCN(c2nc3ccccc3nc2C(C#N)C(=O)OCCOC)C1 (centres undefined) | - | - | - | . | . | .
c1ccc(Cc2nnc3sc(-c4ccc5c(c4)OCCO5)nn23)cc1 | 6.9 | - | - | 12856 | - | 4732
CC(=O)N1CCN(C(=S)c2ccc(-c3ccccc3Cl)o2)CC1 | . | . | - | . | . | .
CC(C)c1nc2sc3c(SCC(=O)NCc4ccco4)ncnc3c2c2c1CCC2 | 14 | - | . | 17912 | . | -
C=CCn1c(N)c(C(=O)OC(C)(C)C)c2nc3ccccc3nc21 | - | - | - | . | . | .
CCCn1c(NCc2ccco2)nc2c1c(=O)n(C)c(=O)n2C | . | - | . | . | . | .
CCOC(=O)c1c(NC(=O)c2ccc(S(=O)(=O)N3CCc4ccccc4C3)cc2)sc2c1CCCCC2 | . | . | - | . | . | .
O=C1NC(c2cccc3ccccc23)Nc2sc3c(c21)CCCC3 (centres undefined) | . | . | - | . | . | .
ClCCCN1c2ccccc2Sc2ccc(Cl)cc21 | . | . | - | . | . | .
O=C(O)CCC(=O)N1N=C(c2cccs2)CC1c1ccccc1F (centres undefined) | . | . | - | . | . | .
CCCn1c(=O)c(C(=O)NCc2cccnc2)c(O)c2ccccc21 | 8.41 | - | - | 15012 | - | 3172
O=C(Nc1nc2ccccc2s1)C1CCCO1 (centres undefined) | - | - | - | . | . | .
COc1ccc(-c2ccc(SCC(=O)NCc3ccco3)nn2)cc1OC | 15 | - | - | 17224 | . | 5532
N#CC1=C(N)N(c2ccccc2)C2=C(C(=O)CCC2)C1c1ccsc1 (centres undefined) | 8.3 | - | - | 17976 | - | -
N#CC1=C(N)SC2(CCCCC2)SC1c1ccccc1 (centres undefined) | 3.2 | - | - | 6560 | . | 2760
SMILES | D1 mod | hDAT+cocaine | BAP1 block | D1 mod confirm | D1 no dopamine | Isoprot counter
COc1ccc(/C=C2\CCOC2=O)cc1 | . | - | . | . | . | .
CC(C)CNc1oc(-c2ccc(F)cc2)nc1C#N | 13 | - | . | 14732 | - | 4356
CC(=O)Oc1cccc(C(=O)Nc2nccs2)c1 | . | . | - | . | . | .
NC(=O)CSc1nc2scc(-c3ccco3)c2c(=O)n1-c1ccccc1 | 3.4 | - | . | 10400 | . | -
CCOC(=O)N1CCC(N2Cc3cccc(C(=O)NCc4ccccc4OC)c3C2=O)CC1 | 4.9 | - | - | - | - | -
COc1ccc(-c2nnc(-c3cccnc3)o2)cc1OC | 4.1 | - | - | 8388 | . | 3268
COc1ccc(C=Cc2ccc([N+](=O)[O-])cc2)cc1 | . | . | - | . | . | .
COc1cc(C=Nc2ccccc2O)c([N+](=O)[O-])cc1OC | . | . | - | . | . | .
COc1cc(C2C(C#N)=C(N)N(c3cccnc3)C3=C2C(=O)CCC3)ccc1O (centres undefined) | . | - | . | . | . | .
Cc1cc(=O)[nH]c(SCC(=O)Nc2ccc(C(=O)O)cc2)n1 | . | - | . | . | . | .
CCOC(=O)N1CCC(NC(=O)c2cccc3c2C(=O)N(c2ccc(OC)cc2)C3)CC1 | 5.2 | - | - | 10556 | - | 3540
O=C(COc1cccc(C(F)(F)F)c1)Nc1ncc(Cc2cccc(C(F)(F)F)c2)s1 | . | . | - | . | . | .
CCOC(=O)c1c(N)nn(C(=O)C(C)C)c1-c1ccc(OC)cc1 | . | - | . | . | . | .
O=C(NCc1n[nH]c(=S)n1-c1ccccc1Cl)c1ccc(S(=O)(=O)N2CCOCC2)cc1 | . | . | - | . | . | .

Screening data (PubChem)
